A3A deaminase – APOBEC3A ssDNA deaminase inhibitors, primary screen, selectivity assay for APOBEC3G inhibitor project, biochemical, FAM/TAMRA oligo cleavage fluorescence. inhibition, % at 20 µM. 0.41% of 330,000 active. DNA dC->dU-editing enzyme APOBEC-3A (Homo sapiens), P31941. AID 493011, 2011. recombinant A3A, FAM/TAMRA ssDNA deamination fluorescence;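 active = at least 40% inhibition at 20 µM here, with at most 30% in a related deaminase screen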;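 also: plate controls were A3A with DMSO for no effect and wells lacking A3A enzyme for full effect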
Target sequence (P31941 whole entry, looked up): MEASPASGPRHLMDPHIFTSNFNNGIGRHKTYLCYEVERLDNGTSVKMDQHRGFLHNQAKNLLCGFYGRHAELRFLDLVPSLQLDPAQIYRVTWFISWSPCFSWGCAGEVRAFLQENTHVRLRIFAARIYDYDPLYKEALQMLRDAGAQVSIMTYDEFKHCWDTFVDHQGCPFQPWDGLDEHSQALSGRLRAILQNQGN
PABP polyA inh – PABP poly(A) RNA binding inhibitors, primary screen, biochemical, fluorescence polarization, uHTS; 1% of 290,000 active; calls only at 35 µM;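 also: calls also rest on retests at 20 µM and on dose response follow-up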
PHOSPHO1 inh – PubChem AID 1565; Phosphoethanolamine/phosphocholine phosphatase (Homo sapiens), Q8TCT1; 1.1% of 290,000 active; recombinant PHOSPHO1, absorbance phosphatase assay; inhibition, % at 13.3 µM; in the data active = inhibition above about 60%
MLLE-PAM2 inh – inhibitors of PABP1 MLLE–PAM2 peptide binding, primary screen, biochemical, fluorescence polarization, FITC-PAM2, GST-MLLE | Polyadenylate-binding protein 1 (Homo sapiens), P11940 | inhibition, % at 20 µM | 0.36% of 360,000 active | AID 588489, 2011; in the data active = inhibition above about 35%, passing the limit was not always enough;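 also: plate controls were DMSO wells with GST-MLLE for no effect and wells lacking GST-MLLE protein for full effect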
APOBEC3G inh – APOBEC3G DNA deaminase inhibitors, primary screen, biochemical, fluorescence, single-stranded DNA substrate, uHTS; DNA dC->dU-editing enzyme APOBEC-3G (Homo sapiens), Q9HC16; recombinant A3G, ssDNA deamination FAM/TAMRA fluorescence; inhibition, % at 20 µM; 0.28% of 330,000 active;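 active = inhibition of at least 40% at 20 µM, with no more than 30% in the related APOBEC3A deaminase screen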;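 also: plate controls were DMSO wells with A3G for no effect and wells lacking A3G enzyme for full effect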
Target sequence (Q9HC16 whole entry, looked up): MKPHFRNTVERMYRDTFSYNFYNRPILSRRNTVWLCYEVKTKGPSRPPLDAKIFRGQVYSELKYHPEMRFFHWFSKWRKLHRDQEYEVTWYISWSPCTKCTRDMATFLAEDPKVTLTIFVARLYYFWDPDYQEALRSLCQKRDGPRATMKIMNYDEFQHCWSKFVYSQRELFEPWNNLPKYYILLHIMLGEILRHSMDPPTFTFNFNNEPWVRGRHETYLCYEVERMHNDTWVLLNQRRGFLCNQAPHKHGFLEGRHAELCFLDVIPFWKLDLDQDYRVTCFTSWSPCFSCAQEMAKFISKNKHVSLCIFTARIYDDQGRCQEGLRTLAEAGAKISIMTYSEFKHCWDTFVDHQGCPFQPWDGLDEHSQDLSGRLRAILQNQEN
eIF4H inh – human eIF4H binding inhibitors, primary screen, translation initiation inhibitor project, biochemical, uHTS, fluorescence polarization; Eukaryotic translation initiation factor 4H (Homo sapiens), Q15056; eIF4H fluorescence polarization binding assay; inhibition, % at 35 µM; 0.94% of 290,000 active; AID 2012, 2009;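 also: calls also rest on retests at 20 µM and on dose response follow-up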
* = called active by the depositor; i = inactive; ? = inconclusive; . = no result shown; + = active, no number. The list is not random: actives were taken first. Their share in the collection is about 2.6%. Unless noted, no rule for the calls is given here.

SMILES	A3A deaminase	PABP polyA inh	PHOSPHO1 inh	MLLE-PAM2 inh	APOBEC3G inh	eIF4H inh
Cc1csc(CN(C)C(=O)CC2C(=O)NCCN2Cc2ccc(F)c(F)c2)n1 (stereo unspecified)	-1.9	i	27.6	4.3	-10.1	6.9
COc1cccc(NC(=S)NNC(=O)Cn2nc(C(F)(F)F)cc2C)c1	2.5	i	1.0	27.7	1.7	0.1
FC(F)(F)c1ccc(Nc2nnnc3ccccc23)cc1	1.2	i	60.9*	-13.5	1.9	-12.7
O=C(CNC(=O)c1cccc(Cl)c1)NCC(c1cccs1)N1CCOCC1 (stereo unspecified)	-4.3	.	.	6.6	-5.3	.
COc1cc(CCC(=O)OCC(=O)NCCc2ccc(S(N)(=O)=O)cc2)cc(OC)c1OC	-1.9	.	.	-5.5	-5.8	.
CC(=O)Nc1ccc(S(=O)(=O)NNC(=O)c2cccc([N+](=O)[O-])c2)cc1	-5.0	i	23.9	2.6	-1.4	-2.3
Oc1c(C=NCc2ccccc2)sc2ccccc12	-5.3	i	-20.7	41.9*	-7.7	1.9
Cc1c(N=Cc2cc3c(cc2[N+](=O)[O-])OCO3)cccc1[N+](=O)[O-]	29.2	.	.	24.0	24.0	.
Cc1n[nH]c(=S)n1-c1ccc(Cl)cc1	0.7	i	15.8	-11.0	18.1	3.4
CCOC(=O)C(C)On1c(-c2ccc(Cl)cc2)nc2ccc([N+](=O)[O-])cc21 (stereo unspecified)	5.9	i	101.5*	0.8	-0.2	2.3
O=C(CN1C(=O)S/C(=C/c2cccs2)C1=O)N1CCCC1	-3.8	.	.	15.8	-5.3	.
CCn1c(-c2ccccc2)c[nH]c1=S	-3.4	i	98.0*	-55.1	39.3	-5.7
O=C(Nc1ccc(Cl)c(S(=O)(=O)N2CCOCC2)c1)c1cccs1	0.4	.	.	14.1	-4.0	.
CCCCCCCN1C/C=C\C(c2ccc(OC)cc2)N(Cc2ccc(F)cc2)C(=O)[C@H]1Cc1ccccc1 (stereo partly specified)	1.3	i	26.5	3.6	-0.2	-13.6
CCCCC(=O)Nc1nc(C)c(-c2csc(Nc3cc(OC)ccc3OC)n2)s1	-3.3	i	69.5*	2.2	-6.8	12.5
COc1cccc(-n2c(COc3ccc(C)cc3)nnc2SCC(N)=O)c1	3.6	i	55.2	-107.3	-0.6	-11.6
O=C(NC(=S)NC1CCSC1=O)c1ccc([N+](=O)[O-])cc1 (stereo unspecified)	-6.8	i	-53.1	47.7*	5.4	1.0
CCn1c(N)c(C(=O)N2CCOCC2)sc1=S	-2.0	i	68.7*	31.5	12.8	11.5
CCN1CCc2c(OCC(=O)Nc3ccc(C)cc3)cccc2C1=O	-6.3	i	61.5*	0.6	-4.1	-9.9
CC(=O)Nc1ccc(/C=N/NC(=O)c2cc(-c3ccco3)nc3ccccc23)cc1	2.7	i	6.3	7.3	0.8	6.8
CSc1sccc1/C=C(/C#N)C(=O)c1ccco1	-0.7	i	9.7	1.6	-6.1	57.1
Cc1cccc(C2c3[nH]c4ccccc4c3CCN2C(=O)c2cc(C(C)C)nc(N)n2)n1 (stereo unspecified)	-2.1	i	68.4*	9.4	-4.7	0.4
O=C(CN1C(=O)c2ccccc2S1(=O)=O)Nc1ncc(Cl)cc1Cl	9.2	.	.	48.8*	5.0	.
NS(=O)(=O)c1ccc(NC(=O)COC(=O)COc2ccc(Br)cc2)cc1	6.7	i	-19.0	6.2	-2.2	9.8
Cc1ccc(N(C(=O)Cn2nnc(-c3cccs3)n2)C(C(=O)NC2CCCC2)c2ccncc2)cc1 (stereo unspecified)	-1.4	i	60.5*	14.2	-3.5	-2.7
SMILES	A3A deaminase	PABP polyA inh	PHOSPHO1 inh	MLLE-PAM2 inh	APOBEC3G inh	eIF4H inh
Cc1cc(C(=O)COc2cccnc2[N+](=O)[O-])c(C)n1Cc1cccs1	9.0	i	26.7	12.9	-0.2	105.6*
O=C(CSc1nnc(COc2ccccc2)n1-c1ccccc1)c1ccccc1	-2.3	i	75.6*	-103.8	-6.1	0.4
O=C(Oc1ccc(-n2cnnn2)cc1)c1ccccc1	2.0	i	32.8	-5.5	1.8	70.6*
COC(=O)C(C)N1C(=O)S/C(=C/c2cc(C)n(-c3ccccn3)c2C)C1=O (stereo unspecified)	-2.9	+	15.2	-6.6	-3.2	83.0*
Cc1cccnc1NC(=S)NC(=O)c1oc2ccccc2c1C	-5.0	i	16.1	40.2*	-8.3	2.7
CCOc1ccc(C(=O)N2CCC3(CC2)NCCc2[nH]cnc23)cc1	5.0	.	18.3	-4.0	-2.1	.
CCCC(C)NC(=O)CSc1nnc(-c2c[nH]c3ccccc23)o1 (stereo unspecified)	0.6	i	73.2*	-4.5	-7.4	-1.5
COCCSc1ccccc1C(=O)Nc1ccc([N+](=O)[O-])cc1OC	1.9	i	64.3*	0.0	30.8	3.8
COc1ccc2c(c1)c(C(=O)CNc1nc(C)cs1)c(C)n2C	18.0	i	81.2*	-102.1	4.8	7.0
O=C(NCc1ccco1)c1ccccc1-c1nc(-c2ccc(F)cc2)no1	2.5	i	-0.3	7.1	2.1	-0.3
CC(=O)N1N=C(c2ccco2)CC1c1ccc(Br)cc1 (stereo unspecified)	-0.7	i	-11.4	0.8	-8.6	-3.1
Cc1nc2ccc(S(=O)(=O)N3CCCCC3)cc2s1	-0.7	i	27.5	2.8	-9.3	-1.5
Cc1cc(C)n2nc(SCC(=O)c3ccccc3)nc2n1	0.8	i	-22.8	16.6	-4.7	5.9
COCC1CCN(Cc2c(C(=O)N3CCN(C4CCCCC4)CC3)nc3ccccn23)C1 (stereo unspecified)	-3.6	i	22.6	27.3	-8.4	28.6
Cc1c(NC(=S)Nc2cccc(Cl)c2)c(=O)n(-c2ccccc2)n1C	-7.3	i	8.4	16.3	-7.4	+
CC(=O)Nc1ccc(NC(=O)CC2SC(=O)N(CC(=O)c3ccccc3)C2=O)cc1 (stereo unspecified)	1.7	i	23.9	25.2	-7.3	-17.2
Cc1cc(C(=O)CSc2n[nH]c(N)n2)c(C)n1-c1ccccc1	2.4	i	94.6*	-15.9	2.8	-2.7
CC(C)COc1ccc(CNC(=S)N/N=C/c2ccc([N+](=O)[O-])cc2)cc1	4.4	i	95.4*	9.5	-4.5	4.7
Cc1cccc(C(=O)Nc2ccc(NC(=O)c3cccc(C)c3)cc2)c1	.	.	.	-6.3	.	.
CC(NC(=O)Nc1ccc(Br)cc1)C(C)(C)C (stereo unspecified)	-1.4	i	12.0	5.8	-3.0	2.2
CN1C(=O)[C@@H]2[C@@H]3C[C@@H]([C@H]4ON=C(c5ccc(Cl)cc5Cl)[C@@H]34)[C@@H]2C1=O	-4.3	i	-11.4	11.2	-6.2	2.9
Cc1ccc(C(c2cc(Cl)c3cccnc3c2O)N2CCN(C)CC2)cc1 (stereo unspecified)	5.1	i	-21.0	48.2*	-10.3	29.5
COc1ccc(-c2nc3cc(NC(=O)Cc4ccc(OC)c(OC)c4)ccc3o2)cc1	-1.7	i	-17.0	-0.8	-4.7	-6.9
